Compounds without any hit were thinned out: in the full panel of roughly 83,000, 20% have a hit.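 Single-concentration screen, 48 h exposure, 96-well plates. Endpoint: percent growth. Below 10 = active.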 Unmarked numbers belong to inactive results. Active and inactive are the calls of the source.
Legend:
Test in all cases: NCI-60 one-dose screen, 48 h (100 = growth as untreated, 0 = no growth, -100 = all killed)
Settings in all cases: 10 µM unless noted
HCT-15 colon = test system: HCT-15 colon
HT29 colon = test system: HT29 colon
SNB-75 CNS = test system: SNB-75 CNS
SNB-19 CNS = test system: SNB-19 CNS
U251 CNS = test system: U251 CNS
PC-3 prostate = test system: PC-3 prostate
SK-MEL-5 melanoma = test system: SK-MEL-5 melanoma
UACC-62 melanoma = test system: UACC-62 melanoma
LOX IMVI melanoma = test system: LOX IMVI melanoma
SK-MEL-28 melanoma = test system: SK-MEL-28 melanoma
SK-MEL-2 melanoma = test system: SK-MEL-2 melanoma
EKVX NSCLC = test system: EKVX NSCLC
SN12C renal = test system: SN12C renal
UO-31 renal = test system: UO-31 renal
TK-10 renal = test system: TK-10 renal
ACHN renal = test system: ACHN renal
CAKI-1 renal = test system: CAKI-1 renal
A498 renal = test system: A498 renal
CCRF-CEM leukemia = test system: CCRF-CEM leukemia
MOLT-4 leukemia = test system: MOLT-4 leukemia

SMILES | growth (HCT-15 colon) | growth (HT29 colon) | growth (SNB-75 CNS) | growth (SNB-19 CNS) | growth (U251 CNS) | growth (PC-3 prostate) | growth (SK-MEL-5 melanoma) | growth (UACC-62 melanoma) | growth (LOX IMVI melanoma) | growth (SK-MEL-28 melanoma) | growth (SK-MEL-2 melanoma) | growth (EKVX NSCLC) [%] | growth (SN12C renal) | growth (UO-31 renal) | growth (TK-10 renal) | growth (ACHN renal) | growth (CAKI-1 renal) | growth (A498 renal) | growth (CCRF-CEM leukemia) | growth (MOLT-4 leukemia)
Cc1cc(C)c(-c2c(N)cc(Br)cc2Br)c(N)c1 | 46.5% | 48.7% | 22.9% | 63.4% | 37.4% | 63.3% | 29.3% | 58% | 32.8% | 51.1% | 44.1% | 65.9 | 68.7% | 61.5% | 72% | 75.1% | 50.3% | 70.9% | 26.4% | 34.4%
Cc1cccc(OCC(O)CN2CCN(c3ccc(Cl)cc3)CC2)c1 (stereo not given) | 117% | 104% | 95.1% | 99.8% | 104% | 86.5% | 100% | 94.2% | 96.8% | 100% | 110% | 115 | 100% | 82.4% | 106% | 108% | 93.1% | 100% | 89% | 97.1%
O=c1c2cc(F)ccc2sc2c(NCCCNCCO)nc3ccccc3c12 | -9.91% (active) | -53.3% (active) | 53.8% | 58.5% | 6.22% (active) | 25.2% | 70.5% | -39.4% (active) | -94.1% (active) | 28.1% | 90.9% | 51.9 | 46.9% | 10.9% | 41% | 8.85% (active) | -9.01% (active) | 2.69% (active) | 6.27% (active) | -31.6% (active)
CC(C)C(=O)Nc1ccc(-c2nc(-c3cccc(OCCN4CCOCC4)c3)c(-c3ccnc(Br)c3)[nH]2)cc1 | 20.1% | 16.9% | -4.1% (active) | 51.4% | 25% | 40.7% | 45.8% | 33.5% | 27.7% | 43.9% | 36.2% | 77.2 | 70.5% | 12.4% | 85.3% | 58.7% | 44% | 54.7% | 29% | 10.6%
COc1cc(CCC[P+](c2ccccc2)(c2ccccc2)c2ccccc2)c(OC)c2c1OCO2 | 93.1% | 47.2% | 3.69% (active) | 15.2% | 11.5% | 14.4% | -48.9% (active) | 0.576% (active) | 29.6% | 32.1% | -13.1% (active) | 25.4 | 29.6% | 93.9% | 12.1% | 94.1% | 75.8% | 41.5% | 37.8% | 44.4%
COC1=C(C)C(=O)c2c(c(CCCl)c3n2CCC3O)C1=O (stereo not given) | 2.73% (active) | -4.05% (active) | -45.3% (active) | 2.57% (active) | -3.61% (active) | -2.49% (active) | -51% (active) | -60.5% (active) | -23.5% (active) | -27.7% (active) | -48.8% (active) | 13.6 | 6.15% (active) | -60.4% (active) | -35.2% (active) | -3.06% (active) | 10.9% | -79.9% (active) | 66.3% | 74.6%
N#Cc1cccc(NC(=O)c2cc(-c3ccc(F)cc3F)ccc2O)c1 | 13.3% | 104% | 11.5% | 13.7% | 13% | 20.3% | -98.5% (active) | 13.7% | 13.2% | 25.6% | -6.68% (active) | 89.4 | 4.26% (active) | -11.4% (active) | 21.9% | 7.33% (active) | 3.62% (active) | -33.2% (active) | 27.4% | 11.8%
Cc1cc(=O)oc2cc(OC(=O)N3CCN(C)CC3)ccc12 | 99.4% | 114% | 73.1% | 100% | 107% | 96.7% | 102% | 97.6% | 95.1% | 101% | 116% | 99.2 | 97.9% | 85.3% | 125% | 96.6% | 89.7% | 105% | 104% | 97.7%
